Source: PubChem BioAssay AID1259422 (The Scripps Research Institute Molecular Screening Center, 2018)
Hit rate of the full screen: of about 640,000 compounds, about 9,300 (1.5%) were called active. No stated cut-off is given here; in the data, active means inhibition above about 32%; inactive means the rest. This excerpt belongs to a sample that is enriched for actives.

Assay: TEAD-YAP interaction inhibition, primary screen, TEAD-YAP interaction inhibitor project, luminescence, HEK-TIYL cells (AID 1259422);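 further: 0% = median of test compound wells and 100% = reference inhibitor wells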
Conditions: TEAD-Gal4/YAP UAS-luciferase luminescence, at 9.12 µM, hits give high values

| Compound | inhibition |
| --- | --- |
| Cc1ccc(Oc2ccc(NC(=O)c3ccc(Br)c([N+](=O)[O-])c3)cc2)cc1 | 20.9% (inactive) |
| Cn1c(=O)c2c(nc(N(CCO)CCO)n2Cc2cccc3ccccc23)n(C)c1=O | -5.12% (inactive) |
| CC1CCCN(C(=O)CN2C(=O)c3ccccc3S2(=O)=O)C1 (centres undefined) | 32.8% (active) |
| COc1cc(/C=N/N=C2/NC(=O)CS2)ccc1OC(=O)c1ccccc1C | 3.4% (inactive) |
| CC(C)n1c(Nc2cnccn2)nc2c(NCCc3ccc(O)cc3)ncnc21 | 14.1% (inactive) |
| CC1=NN(c2ccccc2)C(=O)C1N=Nc1c(C)n[nH]c1C (centres undefined) | 38.6% (active) |
| CCCOC(=O)C1=C(C)N(C)C(=O)NC1c1cc(Br)c(O)c(OC)c1 (centres undefined) | 3.09% (inactive) |
| Cc1ccc(OCCSc2nc(N)cc(=O)[nH]2)cc1 | -7.78% (inactive) |
| COc1ccc(NC(=O)C2Cc3ccccc3CN2S(=O)(=O)c2ccc(C)cc2)cc1 (centres undefined) | 12.4% (inactive) |
| c1coc(CNc2ncnc3ccccc23)c1 | 36.3% (active) |
| COc1cccc(-c2ccccc2NC(=O)C2CCN(Cc3ccccn3)CC2)c1 | 10.6% (inactive) |
| NC1=NC(=Nc2ccc(N3CCCCC3)cc2)c2ccccc21 | 60.5% (active) |
| COc1ccccc1N1CCN(C(=O)c2n[nH]c(=O)c3ccccc23)CC1 | 59% (active) |
| FC(F)(F)c1cccc(Nc2nccn3c(-c4ccc(N5CCOCC5)cc4)cnc23)c1 | 9.67% (inactive) |
| Cc1ccc(S(=O)(=O)Nc2ccc3oc(C)c(C(=O)NN)c3c2)cc1 | 10.1% (inactive) |
| Cc1c(-n2c(-c3ccco3)nc3ccccc3c2=O)c(=O)n(-c2ccccc2)n1C | -10.7% (inactive) |
| CCCC(=O)NC(c1ccccc1OC)c1cc([N+](=O)[O-])c2cccnc2c1O (centres undefined) | 20.6% (inactive) |
| COc1ccc(-c2cc(C(F)(F)F)n3nc(C(=O)NCc4ccccc4Cl)cc3n2)cc1 | -8.37% (inactive) |
| CCC(CO)Nc1ccc2ncc(-c3ccc(N4CCOCC4)cc3)n2n1 (centres undefined) | -1.73% (inactive) |
| COC(=O)CCC(=O)N1CCC(Oc2ccc(C(=O)NCCc3ccccc3)cc2)CC1 | 5.68% (inactive) |
| CCN(CC)C(=O)c1sc(NC(=O)c2c(-c3ccccc3)noc2C)c(C(=O)OC(C)C)c1C | 2.03% (inactive) |
| COc1cccc(N2CCN(CC(=O)Nc3ccccc3C(N)=O)CC2)c1 | 91.2% (active) |
| COc1cc(C2Nc3ccc(C(=O)c4ccccc4)cc3NC3=C2C(=O)CCC3)cc(OC)c1OC (centres undefined) | 59.8% (active) |
| COc1ccccc1NC(=O)Cn1cnc2sc(C(=O)Nc3ccc(F)cc3Cl)c(C)c2c1=O | 10.1% (inactive) |

| Compound | inhibition |
| --- | --- |
| CCOc1ccc(C(=O)O/N=C(\N)c2ccc(OC)cc2)cc1OCC | -6.66% (inactive) |
| Cc1sc2ncn(CC(=O)NCCCC(=O)NCCC3=CCCCC3)c(=O)c2c1C | 6.71% (inactive) |
| CCOC(=O)c1c(NC(=O)c2ccccc2)sc(C(=O)Nc2ccccc2OC)c1C | 0.4% (inactive) |
| Clc1ccc(CN2CCC[C@H]2c2nc3ccc(-c4ccncc4)cc3[nH]2)cc1 | -0.35% (inactive) |
| COc1cc(C#N)cc(Cl)c1OC(C)=O | 3.38% (inactive) |
| Cc1ccc(NC(=O)CCn2cccc2)c(C)c1 | -10.1% (inactive) |
| O=C(NCCN1CCCCC1CO)c1ccc(OC2CCN(C(=O)C3CC3)CC2)cc1 (centres undefined) | 1.44% (inactive) |
| COc1ccc(-c2nc3ccccc3n2Cc2ccccc2)cc1OC | -0.42% (inactive) |
| O=C(CSc1nc2ccccc2s1)N1N=CCC1c1ccccc1 (centres undefined) | 51.5% (active) |
| COc1ccccc1C1N=C(c2cccs2)CC(c2ccccc2O)N1 (centres undefined) | -31.6% (inactive) |
| Brc1cccc(-c2cnc3ccc(NC4CCOCC4)nn23)c1 | 29.9% (inactive) |
| COc1ccccc1NC1=NC(c2ccc(Cl)cc2)N=C(N)N1 (centres undefined) | 40.4% (active) |
| N#Cc1ccccc1OCCCCn1cnc2ccccc21 | 35% (active) |
| O=C(C1CC=CCC1)N1CCn2cnnc2C1 (centres undefined) | 1.34% (inactive) |
| CSC1=C(C#N)C(c2ccccc2[N+](=O)[O-])C2=C(CC(C)(C)CC2=O)N1 (centres undefined) | 15.7% (inactive) |
| Cc1ccc(C(=O)COC(=O)c2ccc(-n3cnnn3)cc2)cc1 | 11.7% (inactive) |
| CCOc1ccc(-c2n[nH]c3c2C(c2ccccc2OC)NC3=O)cc1 (centres undefined) | 18.1% (inactive) |
| Cc1cc(C(=O)COC(=O)c2ccc([N+](=O)[O-])o2)c(C)n1Cc1cccs1 | 0.16% (inactive) |
| Cc1cc(C)nc(N2CCN(S(=O)(=O)c3ccc(C)c(Cl)c3)CC2)n1 | 1.94% (inactive) |
| CCCCN(C)Cc1c(O)c(Cl)cc2c(C)cc(=O)oc12 | 6.72% (inactive) |
| Cc1ccc(C(=O)NCCNc2ccc([N+](=O)[O-])cc2Cl)cc1 | 34.1% (active) |
| O=c1c2ccccc2ncn1CCCCOc1ccccc1F | 5.72% (inactive) |
| Cc1cc(N2CCOCC2)nc(SCC(=O)N2CCCC2)n1 | 5.97% (inactive) |
| COc1ccc(-c2cn3c4ccccc4n(N)c3n2)cc1 | 90% (active) |

| Compound | inhibition |
| --- | --- |
| CCOC(=O)N1CCN(c2cc(NCCO)c3c4c(onc24)-c2ccccc2C3=O)CC1 | 17.6% (inactive) |
| O=C(NCc1ccccc1)C1CC12CCN(C(=O)Cc1ccsc1)CC2 (centres undefined) | -4.7% (inactive) |
| NC(=O)C(=O)N/N=C/c1cn(-c2ccccc2)nc1-c1cccs1 | -10.6% (inactive) |
| CCn1cc(C(=O)OCc2c(F)cccc2Cl)c(=O)c2ccc(C)nc21 | -3.49% (inactive) |
| Cc1ccc(S(=O)(=O)N(C(=O)NC(=O)Nc2ccccc2Cl)c2ccc(Cl)cc2)cc1 | -3.29% (inactive) |
| COc1cc(N2CCOCC2)ccc1Nc1cc(Nc2ccccc2-n2cccn2)c(C(F)(F)F)cn1 | -8.57% (inactive) |
| COc1ccc(Nc2ccccc2)cc1 | -22.2% (inactive) |
| O=C(N/N=C\c1ccc([N+](=O)[O-])c(O)c1)c1ccc2c(c1)OCO2 | 42.6% (active) |
| CN(c1ccc(C(=O)Nc2cc(F)cc(F)c2)cc1[N+](=O)[O-])C1CCCCC1 | -5.53% (inactive) |
| CCOc1ccc(Br)cc1S(=O)(=O)Nc1ccccc1C(=O)O | 3.25% (inactive) |
| CCn1c(=O)cc(SCC(=O)Nc2nc(C)cs2)c2ccccc21 | -2.9% (inactive) |
| Cc1cccc(NC(=O)/C=C/c2ccc(F)cc2)c1 | 34.1% (active) |
| O=C(CCCn1c(=S)[nH]c2ccccc2c1=O)Nc1ccc(F)c(Cl)c1 | -21.7% (inactive) |
| c1cncc(-n2cnc(-c3ccnc(Nc4ccc(N5CCOCC5)cc4)c3)n2)c1 | -10.2% (inactive) |
| COc1cc(-c2cnn3c(N4CCOCC4)ccnc23)cc(OC)c1OC | 76.6% (active) |
| CCOc1ccc(NC(=O)c2ccc3c(=O)n(-c4ccc(F)cc4)c(=S)[nH]c3c2)cc1 | 4.1% (inactive) |
| OC1(c2cccnc2)CCN(Cc2nc(N3CCOCC3)c3cc(Cl)ccc3n2)CC1 | -1.26% (inactive) |
| COc1ccc(C)cc1S(=O)(=O)N1CCN(c2cc(-n3ccnc3C)ncn2)CC1 | 41.4% (active) |
| OC1(c2ccc(F)cc2)CC2CCC(C1)N2c1ncnc2nc[nH]c12 (centres undefined) | 1.25% (inactive) |
| Cc1nc(NC(=O)CSc2nnc(-c3ccccc3)n2C)sc1C | 9.15% (inactive) |
| CC(C)NC(=O)Cn1nc2n(CC(=O)NC3CCCCC3C)c3ccccc3n2c1=O (centres undefined) | 1.58% (inactive) |
| CN(C(=O)c1cc(-c2ccc(O)cc2)on1)c1ccccc1 | 60% (active) |
| Cc1nc(NC(=O)c2ccc(C(C)(C)C)cc2)sc1C(=O)N1CCOCC1 | 13.1% (inactive) |
| CCSCCOC(=O)C1=C(C)NC2=C(C(=O)CC(c3cccs3)C2)C1c1ccsc1 (centres undefined) | 1.93% (inactive) |

| Compound | inhibition |
| --- | --- |
| COc1ccc(N2C(=O)CSC2c2ccc(C)cc2)cc1 (centres undefined) | 1.91% (inactive) |
| COC(=O)c1ccc(/C=C2/SC(N)=NC2=O)cc1 | 16% (inactive) |
| CCOc1ccc(C2Oc3c(Br)cc(Br)cc3C=C2[N+](=O)[O-])cc1OC (centres undefined) | 86% (active) |
| O=C(Nc1ccccc1)c1ccc(CSc2ccc(Cl)cc2)cc1 | 1.08% (inactive) |
| COc1ccc(C(=O)Nc2nc(C)c(C)s2)c(OC)c1 | 94.8% (active) |
| CN(C)C(=O)c1cc(-c2cn[nH]c2)ccc1NC(=O)OCc1ccccc1 | -2.11% (inactive) |
| COc1ccc(OC)c(C(=O)c2coc3ccc(OC)cc23)c1 | 1.14% (inactive) |
| Cc1cccc(NC(=O)CSc2nc3ccc([N+](=O)[O-])cc3[nH]2)c1 | 8.94% (inactive) |
| CC(C)c1nnc(NC(=O)CCN2C(=O)C3C4C=CC(C4)C3C2=O)s1 (centres undefined) | -6.27% (inactive) |
| C=CCNC(=O)C1CCCN1S(=O)(=O)c1ccc(Cl)cc1 (centres undefined) | 57.2% (active) |
| c1ccc2c(c1)OCC(c1nc3ccc(-c4ccncc4)cc3[nH]1)O2 (centres undefined) | -24.1% (inactive) |
| NC(=O)C1(N2CCCCC2)CCN(C(=O)Nc2ccc(Cl)cc2)CC1 | 3.68% (inactive) |
| COC(=O)NNc1ncnc(N)c1[N+](=O)[O-] | 2.66% (inactive) |
| O=c1cc(-c2ccccc2)nc(NNc2ccccc2)[nH]1 | 2.03% (inactive) |
| Cc1cc(C)nc(/N=C(/NC(=O)c2ccc(F)cc2)Nc2ccc(F)cc2F)n1 | 2.84% (inactive) |
| NC(=O)c1c(NC(=O)c2ccc(Br)o2)sc2c1CCCC2 | 3.19% (inactive) |
| Cc1ccc(N(CC(=O)O)C2SC(=O)N(c3ccccc3)C2=O)cc1 (centres undefined) | -28.6% (inactive) |
| CCCNC(=O)CCCc1nc(-c2ccc(Cl)cc2)no1 | 25.2% (inactive) |
| COc1ccc2c(c1)CC(C(=O)Nc1nc3ccc(-c4cn[nH]c4C)cc3s1)CO2 (centres undefined) | 53.5% (active) |
| N=C1c2ccccc2CN1NC(=O)c1ccccc1-n1cccc1 | 11.5% (inactive) |
| Cc1cc2c(cc1C)NC(c1cccc3ccccc13)C1=C(CC(C)(C)CC1=O)N2 (centres undefined) | -9.75% (inactive) |
| CC(C)(C)C(=O)Nc1ccc(-c2csc(N)n2)cc1 | -22.9% (inactive) |
